The values that follow come from PubChem BioAssay (EPA / NIEHS).

A short description of assay [1]: ATG_XTT_Cytotoxicity: Cytotoxicity Assessment in the Attagene TRANS-FACTORIAL HepG2 Assay (AID 2283584). An outline of the steps:
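24 h chemical exposure of reporter-transfected HepG2; XTT signal loss vs DMSO indicates cytotoxicity.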

Assay [2] can be described thus: TOX21_p53_BLA_p2_viability: Viability Assessment in the Tox21 HCT-116 p53 Agonism Beta-lactamase Assay, Phase 2 (AID 2283591).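 Note: compound exposure lasted 16 h at 37 °C; actives lower the ATP signal meaning cytotoxicity.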 Put shortly: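 HCT116 p53-bla cells, 4000/well, dosed after 5 h plating (217-fold dilution of DMSO stocks) and incubated 16 h at 37C. Viability taken as cellular ATP by CellTiter-Glo luminescence after 30 min RT; signal loss marks cytotoxicity.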

In assay [3] the target is Cellular tumor antigen p53 (Homo sapiens) (UniProt P04637). Briefly: TOX21_p53_BLA_p2_ratio: Tox21 HCT-116 p53 Agonism Beta-lactamase Assay, Ratio, Phase 2 (AID 2283592). Put shortly:
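Human colon HCT116 cells with an inducible p53 beta-lactamase reporter are exposed to test chemicals for 16 h at 37C. Reporter induction is read as the 460/530 nm emission ratio after CCF4-AM loading, normalized to DMSO.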

Assay [4] can be described thus: TOX21_p53_BLA_p3_viability: Viability Assessment in the Tox21 HCT-116 p53 Agonism Beta-lactamase Assay, Phase 3 (AID 2283593).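 Note: cells exposed to compound for 16 h before reading.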 An outline of the steps: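 HCT116 cells, 4000/well, dosed 5 h after plating by pin transfer (217-fold dilution from DMSO stock) and incubated 16 h at 37C, 5% CO2. Viability read as ATP luminescence with CellTiter-Glo after 30 min at room temperature.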

Values joined by “and” are separate entries in the source; they are usually repeats but may differ in a detail not shown here. Equal entries are not always repeated. Records with an inconclusive call do not appear. Active and inactive are the calls of the source. Rule for the calls: active = hit-call score of the fitted dose curve at least 0.9, where 1 is the maximum; inconclusive = response in the unintended direction; inactive = score below 0.9.

For orientation: AC50 means the concentration giving half of the maximal activity seen.

Cellular tumor antigen p53 (Homo sapiens), sequence (P04637 whole entry, looked up): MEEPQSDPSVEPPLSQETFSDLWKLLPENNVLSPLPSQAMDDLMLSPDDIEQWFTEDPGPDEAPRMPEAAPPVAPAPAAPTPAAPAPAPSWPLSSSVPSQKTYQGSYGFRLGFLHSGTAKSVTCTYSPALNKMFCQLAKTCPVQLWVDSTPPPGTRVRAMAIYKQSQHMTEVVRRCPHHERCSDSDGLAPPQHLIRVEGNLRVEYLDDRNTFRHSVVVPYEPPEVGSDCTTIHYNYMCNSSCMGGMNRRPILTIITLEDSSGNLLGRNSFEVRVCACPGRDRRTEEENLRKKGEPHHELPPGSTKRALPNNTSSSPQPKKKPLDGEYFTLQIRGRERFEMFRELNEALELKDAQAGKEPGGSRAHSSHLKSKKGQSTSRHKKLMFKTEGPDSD

Take `CCCC(CC)c1ccccc1` (stereo unspecified): the result in assay [1], in assay [2], in assay [3] and in assay [4] was inactive.

`O=C(O[C@@H]1Cc2c(O)cc(O)cc2O[C@@H]1c1cc(O)c(O)c(O)c1)c1cc(O)c(O)c(O)c1`: the call in assay [1], in assay [2] and in assay [3] was inactive.

Consider `Oc1ccc(/C=C/c2cc(O)cc(O)c2)cc1`, for which the compound was classed as inactive in assay [1], in assay [2] and in assay [3].

As to `CCCCNS(=O)(=O)c1ccc(C)cc1`, the outcome in assay [1], in assay [2] and in assay [3] was inactive.

As to `CCCCOCCOC(=O)COc1ccc(Cl)cc1Cl`, the result in assay [1], in assay [2] and in assay [3] was inactive.

Turning to `CCCCC1C(=O)N(c2ccccc2)N(c2ccccc2)C1=O`, the compound was called inactive in assay [1], in assay [2] and in assay [3].

As for `N#CC1(N)CCCCC1`, the result in assay [1], in assay [2] and in assay [3] was inactive.

`C=CCCCCCCCCO`: the result in assay [1], in assay [2] and in assay [3] was inactive.

On to `CC(C)(c1ccccc1)c1ccc(Nc2ccc(C(C)(C)c3ccccc3)cc2)cc1`, for which the outcome in assay [1], in assay [2] and in assay [3] was inactive.

Take `CC(=O)OC(C)c1ccccc1` (stereo unspecified): the compound was classed as inactive in assay [1], in assay [2] and in assay [3].

For the compound `N#Cc1ccc(C2CCCc3cncn32)cc1` (stereo unspecified), the outcome in assay [1], in assay [2] and in assay [3] was inactive.

As to `COC(C=C(C)CCC=C(C)C)OC`, the compound was classed as inactive in assay [1], in assay [2] and in assay [3].

Consider `O=C1CCCCCCCCCCC1`, for which the compound was classed as inactive in assay [1], in assay [2] and in assay [3].

On to `C/C=C/C=C/CCCCCCCO`, for which the compound was classed as inactive in assay [1], in assay [2] and in assay [3].

Regarding `CC(C)(CO)COC(=O)C(C)(C)CO`, the compound was called inactive in assay [1], in assay [2], in assay [3] and in assay [4].

Consider `CCCCCCCCCCCCCC(=O)OC(C)C`, for which the call in assay [1], in assay [2] and in assay [3] was inactive.

For `CC(C)OC(=O)c1ccccc1`, the call in assay [1], in assay [2] and in assay [3] was inactive.

As for `CC(C)[N+](C)(CCOC(=O)C1c2ccccc2Oc2ccccc21)C(C)C`, the outcome in assay [1], in assay [2] and in assay [3] was inactive.

Consider `CCCC/C=C/C=C\C=O`, for which the outcome in assay [1], in assay [2] and in assay [3] was inactive.

`CC(C)C(=O)OCCOc1ccccc1`: the outcome in assay [1], in assay [2] and in assay [3] was inactive.

With `Oc1c(Cl)cc(Cl)c(Cl)c1Cl`, the call in assay [1] and in assay [2] was inactive. The AC50 in assay [3] was 34.4 µM (active) and 22.5 µM (active).

On to `C=CC(=O)OCCCCCCOC(=O)C=C`, for which the outcome in assay [1] and in assay [2] was inactive. In addition, the AC50 in assay [3] was 69.1 µM (active) and 66.7 µM (active).

As for `CN(C)c1ccc2nc3ccc(=[N+](C)C)cc-3sc2c1`, the outcome in assay [1] and in assay [2] was inactive. Besides, the half-maximal activity concentration (AC50) in assay [3] was 8.31 µM (active) and 23 µM (active) and 11.1 µM (active).

For the compound `CC1C(C)(C)C2=C(C(=O)CCC2)C1(C)C` (stereo unspecified), the call in assay [1], in assay [2] and in assay [3] was inactive.

For `CC(CC(C)C)=NO`, the compound was called inactive in assay [1], in assay [2] and in assay [3].

Turning to `COc1ccc(C(=O)c2ccccc2)c(O)c1`, the compound was classed as inactive in assay [1], in assay [2], in assay [3] and in assay [4].
